{"source": "PubChem BioAssay AID540361", "about": "(National Center for Advancing Translational Sciences (NCATS), 2011)", "target": "Lysosomal acid glucosylceramidase (Homo sapiens) (UniProt P04062)", "experiment": "Activators of Human alpha-Glucosidase as a Potential Chaperone Treatment of Pompe Disease: Alpha-Galactosidase Counter Screen", "conditions": "purified human alpha-galactosidase, 4-MU fluorogenic substrate", "source_text": "Alpha-glucosidase is responsible for hydrolysis of terminal, non-reducing 1,4-linked alpha-D-glucose residues with release of alpha-D-glucose. It is a lysosomal hydrolase that is required for the degradation of a small percentage (1-3%) of cellular glycogen in human. Deficiency of this enzyme results in glycogen-storage disease type II (GSDII), also referred to as Pompe disease, an autosomal recessive disorder. Structurally normal glycogen is accumulated in lysosomes and cytoplasm in affected patients, primarily in muscle tissues. Excessive glycogen storage within lysosomes may interrupt normal functioning of other organelles and leads to cellular injury. In turn, this leads to enlargement and dysfunction of the entire organ involved (eg, cardiomyopathy and muscle weakness). […]\nThis is a fluorogenic enzyme assay with 4-methylumbelliferyl-[…] as the substrate and human alpha-galactosidase as the enzyme preparation. […] 4-methyllumbelliferone, can be excited at 365 nm and emits at 440 nm which can be detected by a standard fluorescence plate reader. […] In the AC50 values were determined from concentration-response data modeled with the standard Hill equation. […] (5) Add 2 ul stop solution (1M NaOH and 1M Glycine mixture, pH 10) (6) Detect the assay plate in a ViewLux plate reader (PerkinElmer) with Ex=365 nm and Em=440nm. […]", "note": "Results filed as inconclusive are left out. The source made the active and inactive calls. The call rests on the fitted dose curve; in most records, active means well fitted curve in the direction sought with a large enough effect; inconclusive means small, poorly fitted or top-dose-only effect, or another doubt; inactive means no such curve, though single readings can be large or run the other way.", "data": [{"smiles": "CCCN1CNc2c(c(=O)[nH]c(=S)n2CCc2cccc(Cl)c2Cl)C1", "values": [{"measurement": "Potency", "result": "9.13 µM (active)"}]}]}
